Of roughly 7,900 targets only a part is listed; those with a hit were picked by preference. About 0.6% of all pairs of compound and target were hits. A number with no mark means an inactive call.
Key:
Assay in all cases: log2 fold change, soluble protein after heating vs DMSO (PISA); higher = thermal stabilisation; K562 cells, 10 uM, 30 min; active = over 0.2 and 3.5 SD of the protein, either way, in both replicates (recomputed)
[1] = compound: COC1=CC=C(C=C1)CN2C=CC3=C2C=C(C=C3)C(=O)NO
How it was run: (§1)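 K562 cells at 2×10^6 cells/mL were exposed to 10 μM compound for 30 min, then aliquots were heated for 3 min across 48°C-58°C, pooled, and extracted in PBS containing 0.5% NP-40 at 4°C. The supernatant after 21,000xg for 90 min was taken as soluble protein and measured by TMTpro 16plex LC-MS/MS with channel sums equalised. Thermal stability is reported relative to control samples, with values from duplicates. Fold changes are given on a log2 scale.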

filanesib = compound: CON(C)C(=O)N1N=C(c2cc(F)ccc2F)S[C@@]1(CCCN)c1ccccc1 [filanesib]
How it was run: as §1

zotarolimus = compound: CO[C@H]1C[C@@H]2CC[C@@H](C)[C@@](O)(O2)C(=O)C(=O)N2CCCC[C@H]2C(=O)O[C@H]([C@H](C)C[C@@H]2CC[C@H](n3cnnn3)[C@H](OC)C2)CC(=O)[C@H](C)/C=C(\C)[C@@H](O)[C@@H](OC)C(=O)[C@H](C)C[C@H](C)/C=C/C=C/C=C/1C [zotarolimus]
How it was run: as §1

idasanutlin = compound: COc1cc(C(=O)O)ccc1NC(=O)[C@@H]1N[C@@H](CC(C)(C)C)[C@](C#N)(c2ccc(Cl)cc2F)[C@H]1c1cccc(Cl)c1F [idasanutlin]
How it was run: as §1

alisertib = compound: COc1cc(Nc2ncc3c(n2)-c2ccc(Cl)cc2C(c2c(F)cccc2OC)=NC3)ccc1C(=O)O [alisertib]
How it was run: as §1

[2] = compound: COc1cc2nc(-c3cc(F)ccc3O)nc(N[C@@H]3CNC[C@H]3C(C)(C)O)c2cc1OC
How it was run: as §1

gefitinib = compound: COc1cc2ncnc(Nc3ccc(F)c(Cl)c3)c2cc1OCCCN1CCOCC1 [gefitinib]
How it was run: as §1

[3] = compound: COc1cccc2cc(-c3nc([C@H]4CC[C@H](C(=O)O)CC4)n4ncnc(N)c34)[nH]c12
How it was run: as §1

lapatinib = compound: CS(=O)(=O)CCNCc1ccc(-c2ccc3ncnc(Nc4ccc(OCc5cccc(F)c5)c(Cl)c4)c3c2)o1 [lapatinib]
How it was run: as §1

pictilisib = compound: CS(=O)(=O)N1CCN(Cc2cc3nc(-c4cccc5[nH]ncc45)nc(N4CCOCC4)c3s2)CC1 [pictilisib]
How it was run: as §1

UniProt P62195, sequence (P62195 whole entry, looked up): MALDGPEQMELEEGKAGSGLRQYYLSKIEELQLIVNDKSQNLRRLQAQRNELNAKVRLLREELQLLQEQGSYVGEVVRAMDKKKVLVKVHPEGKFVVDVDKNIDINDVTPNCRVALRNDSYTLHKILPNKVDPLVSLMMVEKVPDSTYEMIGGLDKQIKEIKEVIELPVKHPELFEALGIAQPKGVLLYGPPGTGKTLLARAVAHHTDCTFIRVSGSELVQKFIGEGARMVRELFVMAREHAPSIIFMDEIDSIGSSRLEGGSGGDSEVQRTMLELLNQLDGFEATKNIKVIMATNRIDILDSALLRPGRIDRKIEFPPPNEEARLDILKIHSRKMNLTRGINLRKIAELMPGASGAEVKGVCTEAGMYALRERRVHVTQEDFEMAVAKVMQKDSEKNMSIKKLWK
UniProt O15067, sequence (O15067 whole entry, looked up): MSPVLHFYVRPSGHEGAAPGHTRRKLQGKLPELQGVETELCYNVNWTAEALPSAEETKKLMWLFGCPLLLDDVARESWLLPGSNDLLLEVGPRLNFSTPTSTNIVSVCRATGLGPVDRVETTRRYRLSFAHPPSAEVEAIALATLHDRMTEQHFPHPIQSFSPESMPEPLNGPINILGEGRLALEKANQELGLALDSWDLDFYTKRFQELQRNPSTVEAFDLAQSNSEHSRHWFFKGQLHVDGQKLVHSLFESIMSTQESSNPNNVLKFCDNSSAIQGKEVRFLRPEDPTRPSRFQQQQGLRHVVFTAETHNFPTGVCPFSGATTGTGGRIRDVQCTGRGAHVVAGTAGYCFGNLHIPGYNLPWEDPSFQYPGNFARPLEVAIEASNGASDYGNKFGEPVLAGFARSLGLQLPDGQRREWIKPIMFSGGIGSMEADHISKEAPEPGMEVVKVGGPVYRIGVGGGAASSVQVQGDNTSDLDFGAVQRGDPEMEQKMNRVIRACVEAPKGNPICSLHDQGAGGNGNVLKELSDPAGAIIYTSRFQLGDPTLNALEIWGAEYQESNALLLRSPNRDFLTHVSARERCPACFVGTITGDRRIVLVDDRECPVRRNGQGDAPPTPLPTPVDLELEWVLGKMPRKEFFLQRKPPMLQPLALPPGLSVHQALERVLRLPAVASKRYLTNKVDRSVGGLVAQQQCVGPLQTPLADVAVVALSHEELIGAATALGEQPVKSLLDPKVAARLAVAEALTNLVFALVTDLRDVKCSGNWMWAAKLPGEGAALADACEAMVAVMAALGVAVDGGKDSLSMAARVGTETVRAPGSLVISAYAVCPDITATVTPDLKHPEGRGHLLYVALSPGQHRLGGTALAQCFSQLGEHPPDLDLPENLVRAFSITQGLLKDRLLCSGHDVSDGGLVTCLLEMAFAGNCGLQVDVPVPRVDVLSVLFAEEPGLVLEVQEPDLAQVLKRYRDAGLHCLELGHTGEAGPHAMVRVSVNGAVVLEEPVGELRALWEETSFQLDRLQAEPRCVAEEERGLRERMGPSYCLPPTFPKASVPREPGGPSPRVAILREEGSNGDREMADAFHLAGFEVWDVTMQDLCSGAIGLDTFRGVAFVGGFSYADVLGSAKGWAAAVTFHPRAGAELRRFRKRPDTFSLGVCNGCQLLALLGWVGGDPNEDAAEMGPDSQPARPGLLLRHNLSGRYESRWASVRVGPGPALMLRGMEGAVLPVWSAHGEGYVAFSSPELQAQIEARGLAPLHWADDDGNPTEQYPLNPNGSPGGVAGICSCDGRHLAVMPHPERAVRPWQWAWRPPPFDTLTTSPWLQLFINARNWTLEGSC
UniProt Q9NR12, sequence (Q9NR12 whole entry, looked up): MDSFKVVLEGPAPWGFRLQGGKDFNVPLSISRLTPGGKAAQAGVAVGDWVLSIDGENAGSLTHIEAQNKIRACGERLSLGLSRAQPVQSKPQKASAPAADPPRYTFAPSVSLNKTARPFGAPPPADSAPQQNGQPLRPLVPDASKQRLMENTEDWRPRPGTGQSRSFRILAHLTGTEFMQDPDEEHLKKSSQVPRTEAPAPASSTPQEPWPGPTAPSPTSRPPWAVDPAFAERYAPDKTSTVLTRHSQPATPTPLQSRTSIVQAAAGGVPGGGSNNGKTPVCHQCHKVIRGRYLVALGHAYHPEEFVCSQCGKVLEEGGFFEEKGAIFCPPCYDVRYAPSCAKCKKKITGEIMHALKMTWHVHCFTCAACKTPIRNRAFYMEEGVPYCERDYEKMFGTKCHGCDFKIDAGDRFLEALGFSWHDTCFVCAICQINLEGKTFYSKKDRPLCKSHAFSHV
UniProt P49642, sequence (P49642 whole entry, looked up): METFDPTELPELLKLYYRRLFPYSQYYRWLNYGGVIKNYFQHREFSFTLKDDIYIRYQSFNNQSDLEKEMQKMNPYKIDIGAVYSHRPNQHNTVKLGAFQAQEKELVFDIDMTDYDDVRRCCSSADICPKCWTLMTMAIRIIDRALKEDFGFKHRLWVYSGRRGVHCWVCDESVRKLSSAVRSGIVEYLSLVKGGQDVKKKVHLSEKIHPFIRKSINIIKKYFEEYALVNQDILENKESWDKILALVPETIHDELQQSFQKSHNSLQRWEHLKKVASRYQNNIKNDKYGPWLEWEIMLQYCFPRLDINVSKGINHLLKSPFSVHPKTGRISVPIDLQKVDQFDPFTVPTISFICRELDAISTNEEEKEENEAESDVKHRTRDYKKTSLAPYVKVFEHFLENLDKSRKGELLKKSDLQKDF
UniProt P15735, sequence (P15735 whole entry, looked up): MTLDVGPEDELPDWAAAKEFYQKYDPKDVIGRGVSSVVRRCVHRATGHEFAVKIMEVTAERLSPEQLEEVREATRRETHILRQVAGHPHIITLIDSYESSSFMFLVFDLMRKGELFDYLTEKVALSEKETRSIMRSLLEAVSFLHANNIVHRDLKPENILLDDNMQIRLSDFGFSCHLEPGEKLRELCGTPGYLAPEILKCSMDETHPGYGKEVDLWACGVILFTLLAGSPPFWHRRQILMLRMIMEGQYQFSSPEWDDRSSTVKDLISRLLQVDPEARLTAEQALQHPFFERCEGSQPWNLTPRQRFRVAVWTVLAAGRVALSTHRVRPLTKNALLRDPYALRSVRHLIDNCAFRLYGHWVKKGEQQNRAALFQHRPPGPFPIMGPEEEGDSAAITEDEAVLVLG
UniProt P27986, sequence (P27986 whole entry, looked up): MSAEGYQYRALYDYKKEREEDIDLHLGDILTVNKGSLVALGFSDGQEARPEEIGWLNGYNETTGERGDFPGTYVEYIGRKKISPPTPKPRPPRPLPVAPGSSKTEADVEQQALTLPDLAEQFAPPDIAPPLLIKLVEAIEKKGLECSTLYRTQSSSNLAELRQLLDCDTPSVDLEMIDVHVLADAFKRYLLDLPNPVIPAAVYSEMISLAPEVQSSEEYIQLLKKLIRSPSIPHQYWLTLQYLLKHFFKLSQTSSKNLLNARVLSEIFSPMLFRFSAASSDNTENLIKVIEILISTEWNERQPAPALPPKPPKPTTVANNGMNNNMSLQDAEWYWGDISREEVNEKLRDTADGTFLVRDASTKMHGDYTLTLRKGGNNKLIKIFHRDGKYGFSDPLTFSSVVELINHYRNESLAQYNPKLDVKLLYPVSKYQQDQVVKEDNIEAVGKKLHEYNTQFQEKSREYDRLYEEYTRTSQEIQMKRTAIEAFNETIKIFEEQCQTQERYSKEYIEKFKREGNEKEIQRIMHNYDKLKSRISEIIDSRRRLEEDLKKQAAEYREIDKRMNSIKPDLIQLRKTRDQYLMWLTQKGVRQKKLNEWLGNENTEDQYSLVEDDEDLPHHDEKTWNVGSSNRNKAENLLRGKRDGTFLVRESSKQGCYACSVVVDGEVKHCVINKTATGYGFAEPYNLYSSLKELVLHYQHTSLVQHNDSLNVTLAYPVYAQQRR
UniProt P53350, sequence (P53350 whole entry, looked up): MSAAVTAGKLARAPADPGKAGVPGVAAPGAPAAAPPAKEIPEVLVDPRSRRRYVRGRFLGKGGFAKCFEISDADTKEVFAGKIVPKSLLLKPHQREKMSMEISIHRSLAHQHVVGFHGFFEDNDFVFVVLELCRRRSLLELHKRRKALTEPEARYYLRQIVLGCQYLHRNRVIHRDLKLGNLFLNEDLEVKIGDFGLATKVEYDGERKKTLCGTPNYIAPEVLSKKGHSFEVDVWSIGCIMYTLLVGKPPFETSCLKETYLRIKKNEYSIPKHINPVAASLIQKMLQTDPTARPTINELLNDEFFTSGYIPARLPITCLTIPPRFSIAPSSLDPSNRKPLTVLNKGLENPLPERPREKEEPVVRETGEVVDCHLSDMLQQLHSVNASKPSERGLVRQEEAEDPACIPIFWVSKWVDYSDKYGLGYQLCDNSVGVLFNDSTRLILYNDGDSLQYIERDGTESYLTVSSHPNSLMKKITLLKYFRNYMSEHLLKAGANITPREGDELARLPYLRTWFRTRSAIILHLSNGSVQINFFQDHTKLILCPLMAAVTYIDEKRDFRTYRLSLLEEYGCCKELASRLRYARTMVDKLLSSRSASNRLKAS
UniProt P49585, sequence (P49585 whole entry, looked up): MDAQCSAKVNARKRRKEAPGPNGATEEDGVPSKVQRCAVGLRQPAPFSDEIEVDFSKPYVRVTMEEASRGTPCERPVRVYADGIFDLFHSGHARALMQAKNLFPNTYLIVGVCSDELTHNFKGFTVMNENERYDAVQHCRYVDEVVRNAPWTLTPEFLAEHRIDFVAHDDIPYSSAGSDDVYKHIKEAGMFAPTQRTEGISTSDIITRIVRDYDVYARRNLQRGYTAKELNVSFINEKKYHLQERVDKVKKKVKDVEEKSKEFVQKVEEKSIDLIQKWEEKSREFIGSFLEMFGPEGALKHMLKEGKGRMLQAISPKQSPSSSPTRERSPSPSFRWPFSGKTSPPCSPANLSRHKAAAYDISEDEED
UniProt Q15121, sequence (Q15121 whole entry, looked up): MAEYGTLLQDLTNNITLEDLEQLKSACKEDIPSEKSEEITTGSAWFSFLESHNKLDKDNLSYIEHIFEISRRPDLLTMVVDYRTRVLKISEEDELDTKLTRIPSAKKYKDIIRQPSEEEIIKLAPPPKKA

| Target | log2 fold change [1] | log2 fold change (filanesib) | log2 fold change (zotarolimus) | log2 fold change (idasanutlin) | log2 fold change (alisertib) | log2 fold change [2] | log2 fold change (gefitinib) | log2 fold change [3] | log2 fold change (lapatinib) | log2 fold change (pictilisib) |
| --- | --- | --- | --- | --- | --- | --- | --- | --- | --- | --- |
| PFAS (UniProt O15067) | 0.149 | -0.045 | 0.069 | 0.085 | 0.029 | 0.26 | -0.005 | 0.013 | -0.063 | -0.449 (active) |
| PEA15 isoform 2 (UniProt Q15121) | 0.011 | -0.079 | 0.05 | -0.02 | -0.047 | -0.009 | 0 | -0.015 | -0.003 | 0.03 |
| PRPF3 (UniProt O43395) | 0.18 | -0.038 | -0.048 | -0.029 | 0.031 | -0.07 | 0.06 | 0.072 | -0.02 | -0.022 |
| POLR2G (UniProt P62487) | 0.039 | -0.014 | -0.046 | -0.006 | -0.054 | 0.127 | 0.001 | 0.106 | -0.022 | 0.109 |
| PDCD2L (UniProt Q9BRP1) | 0.085 | 0.014 | -0.033 | -0.031 | -0.033 | 0 | -0.09 | -0.018 | -0.048 | -0.062 |
| PCYT1A (UniProt P49585) | 0.006 | -0.005 | 0.035 | -0.015 | 0.025 | -0.05 | -0.012 | -0.037 | 0.018 | 0.03 |
| PPP1R35 (UniProt Q8TAP8) | 0.003 | 0.026 | -0.004 | 0.196 | -0.003 | -0.125 | 0.027 | 0.083 | 0.011 | -0.068 |
| PHKG2 (UniProt P15735) | 0.014 | -0.01 | -0.051 | 0.007 | -0.026 | 0.219 | -0.063 | 0.015 | 0.105 | -0.055 |
| PCBP2 isoform 3 (UniProt Q15366) | 0.138 | -0.031 | 0.048 | -0.064 | 0.012 | -0.092 | 0.011 | 0.002 | 0.003 | -0.013 |
| PDCD6IP (UniProt Q8WUM4) | 0.105 | -0.022 | 0.079 | -0.018 | 0.045 | 0.022 | 0.06 | -0.118 | -0.04 | 0.009 |
| PPID (UniProt Q08752) | 0.041 | 0 | 0.056 | -0.055 | -0.009 | 0.093 | 0.112 | -0.091 | -0.041 | 0.039 |
| POLA2 (UniProt Q14181) | 0.086 | -0.001 | 0.015 | -0.02 | 0.005 | 0.046 | 0 | -0.015 | 0.018 | 0.051 |
| PCBP2 (UniProt F8VRH0) | 0.139 | 0.107 | 0.013 | 0.218 | 0.305 | -0.34 | 0.055 | -0.21 | 0.06 | -0.231 |
| PIK3R1 (UniProt P27986) | 0.01 | -0.041 | -0.002 | -0.027 | -0.075 | 0.054 | 0.045 | 0.014 | -0.005 | 0.048 |
| PRKACA (UniProt P17612) | 0.05 | -0.076 | -0.034 | 0.006 | -0.078 | 0.088 | -0.004 | 0.028 | 0.025 | 0.068 |
| PEX16 isoform 2 (UniProt Q9Y5Y5) | 0.146 | -0.152 | 0.016 | -0.076 | -0.011 | -0.227 | -0.021 | 0.193 | 0.05 | -0.089 |
| PLK1 (UniProt P53350) | 0.013 | 0.068 | -0.021 | 0.014 | 0.02 | 0.092 | -0.024 | -0.133 | 0.041 | -0.072 |
| PRKAR2A (UniProt P13861) | -0.033 | -0.021 | 0.013 | -0.009 | -0.058 | -0.493 (active) | 0.048 | 0.006 | 0.034 | 0.057 |
| PECAM1 (UniProt P16284) | 0.018 | 0.114 | -0.002 | -0.029 | -0.053 | 0.025 | 0.02 | 0.063 | -0.021 | 0.12 |
| PSMC5 (UniProt P62195) | -0.024 | 0.037 | -0.018 | 0 | -0.019 | -0.053 | -0.025 | -0.031 | 0.052 | -0.05 |
| PRIM1 (UniProt P49642) | 0.04 | 0.001 | 0.073 | -0.06 | 0.052 | -0.012 | 0.011 | -0.053 | 0.007 | 0.021 |
| PDE4DIP isoform 4 (UniProt Q5VU43) | 0.113 | -0.057 | -0.046 | 0.055 | -0.102 | 0.024 | 0.024 | -0.022 | -0.005 | 0.042 |
| PDLIM7 (UniProt Q9NR12) | 0.055 | 0.014 | 0.014 | -0.042 | -0.06 | 0.03 | -0.104 | 0.012 | 0.012 | -0.046 |
| POGLUT1 (UniProt Q8NBL1) | -0.086 | 0.076 | -0.004 | 0.114 | -0.051 | 0.035 | -0.046 | -0.132 | 0.036 | -0.099 |
| POLR2I (UniProt P36954) | -0.012 | 0.041 | -0.017 | 0.029 | 0.061 | 0.076 | -0.003 | 0.062 | -0.006 | -0.041 |
| PLCG1 isoform 2 (UniProt P19174) | 0.104 | -0.139 | 0.038 | 0.017 | 0.05 | 0.012 | -0.047 | 0.029 | -0.003 | 0.046 |
| PSMD12 (UniProt O00232) | -0.015 | 0.047 | 0.013 | -0.025 | -0.096 | -0.07 | -0.018 | -0.067 | 0.096 | -0.059 |

Reference: the supplement of paper PMC10849652
